Rows were chosen to be rich in hits. Some 1.5% of all compounds tested hit in one or more screens of this group.
FBPA coupling cs = qHTS Assay for Inhibitors of Fructose-1,6-bisphosphate Aldolase from Giardia Lamblia: Coupling assay counterscreen | coupling enzyme system counterscreen, AmpLite Red fluorescence | activity change, negative = inhibition, % at 58.2 µM, hits read low | 0.67% of 290,000 active; in the data active means activity change below about -30%
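Compounds tested against the coupling enzymes alone at 57.5 uM final; readout was AmpLite Red fluorescence (525/598 nm) after 20 min at RT.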
rTrxR1 inhibitor = qHTS Assay for Inhibitors of Mammalian Selenoprotein Thioredoxin Reductase 1 (TrxR1): qHTS | Thioredoxin reductase 1, cytoplasmic (Rattus norvegicus), O89049 | recombinant rTrxR1, NADPH fluorescence consumption, selenite substrate | Potency, µM (top dose mostly 114 µM), hits mostly inhibitors | 1% of 390,000 active; further: nearly all actives have a fitted effect of over 65% in size
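Rat TrxR1 (90 nM in the dispensed reagent) was pre-reduced with 400 uM NADPH for 5 min at room temperature, then incubated with compound for 15 min. After 400 uM selenite was added, NADPH fluorescence (Ex 340/Em 450 nm) was followed for 8 min.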
GALK inh = qHTS Assay for Inhibitors of Human Galactokinase (GALK); P51570; 0.007% of 270,000 active; Purified GALK, Kinase-Glo residual ATP luminescence; AID 1868, 2009; Potency, µM (series often up to 57.5 µM), actives largely listed as inhibitors
Target sequence (P51570 whole entry, looked up): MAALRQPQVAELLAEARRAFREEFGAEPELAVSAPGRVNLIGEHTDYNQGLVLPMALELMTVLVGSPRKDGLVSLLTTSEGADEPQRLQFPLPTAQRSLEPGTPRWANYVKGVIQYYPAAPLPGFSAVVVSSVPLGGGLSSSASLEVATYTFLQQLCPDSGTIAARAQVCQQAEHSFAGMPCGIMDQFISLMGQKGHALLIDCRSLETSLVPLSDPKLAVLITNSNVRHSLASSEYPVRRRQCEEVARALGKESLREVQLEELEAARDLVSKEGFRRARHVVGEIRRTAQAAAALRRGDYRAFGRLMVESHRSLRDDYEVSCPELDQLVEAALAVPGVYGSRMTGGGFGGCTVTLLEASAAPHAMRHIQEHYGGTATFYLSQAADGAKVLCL
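5 nM enzyme, 35 uM ATP, 100 uM galactose, 20 mM HEPES pH8.0, 5 mM MgCl2; 1 h RT; residual ATP by Kinase-Glo Plus luminescence, qHTS format.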
Giardia killer = Small Molecules that selectively kill Giardia lamblia: qHTS. Giardia lamblia trophozoite viability. activity change, % at 7.66 µM, hits read low. 0.15% of 340,000 active; in the data active means activity change below about -80%; inconclusive means between about -30% and that limit;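 further: parasites exposed to compound for two days anaerobically before the ATP read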
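Each well holds 100 Giardia trophozoites and compound. After two days (48 hrs) at 37 deg C in anaerobic conditions, ATP is quantified by luminescence.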
TrxR1 substrate = qHTS Assay for Substrates of Mammalian Selenoprotein Thioredoxin Reductase 1 (TrxR1): qHTS | Thioredoxin reductase 1, cytoplasmic (Rattus norvegicus), O89049 | purified TrxR1 substrate turnover, NADPH consumption readout | Potency, µM (series often up to 114 µM) | 0.01% of 390,000 active | AID 588456, 2011; further: nearly all actives have a fitted effect of over 50% in size
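Rat TrxR1, dispensed at 90 nM, was prereduced with 400 uM NADPH (final) for 5 min at ~22 deg C, then incubated with compound 15 min before 400 uM selenite. A first-read NADPH fluorescence drop versus no-compound background flagged substrates.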
PI4K2A block = qHTS for small molecular inhibitors of PI4K2A | AID 1346378, 2018 | purified PI4K2A, ADP-Glo luminescence, 1 h; stronger effect = lower value | 0.13% of 420,000 active | activity change, negative = inhibition, % at 76.9 µM; in the data active means activity change below about -50%; inconclusive means mostly about -30% to -49%
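ADP-Glo luminescence measured ADP generated by PI4K2A enzyme (4 ug/mL before mixing) with 1.2 mM PI substrate (pre-mix) and 300 microM ATP (pre-mix). Tris pH7.5 buffer with MgCl2, Triton X-100; 1 h reaction at ambient temperature.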
Numbers stand for hits; – = inactive; ? = inconclusive; · = no result shown; ! = repeats disagree; [ ] = another dose, or the depositor's remark. Unless noted, the call rests on the fitted dose curve; in most records, active means well fitted curve in the direction sought with a large enough effect; inconclusive means small, poorly fitted or top-dose-only effect, or another doubt; inactive means no such curve, though single readings can be large; an effect the other way counts as inactive or inconclusive.

SMILES	FBPA coupling cs	rTrxR1 inhibitor	GALK inh	Giardia killer	TrxR1 substrate	PI4K2A block
Cc1ccc(O)c(CP(=O)(c2ccccc2)c2ccccc2)c1	–	–	–	–	–	–
O=C(COC(=O)c1ccc([N+](=O)[O-])o1)NC1CCS(=O)(=O)C1 (centres undefined)	–	3.5µM	–	–	–	–
COC(=O)c1ccc(NC(=O)C(=O)c2cccn2C)cc1	–	–	–	–	–	-82
CCc1ccc(-c2nc(CS(=O)CC(=O)NCc3ccc(F)cc3)c(C)o2)cc1 (centres undefined)	·	–	·	·	–	–
O=C(O)c1ccc(-n2cccn2)c([N+](=O)[O-])c1	–	56µM	–	–	–	–
Cc1cc2cc(CN(Cc3ccco3)S(=O)(=O)c3c(C)ccc4nsnc34)c(=O)[nH]c2cc1C	–	?	·	–	–	–
CCN1c2ccccc2NC2N=C(OC)C(c3ccccc3)C21 (centres undefined)	–	20µM	–	–	–	–
CCCN1C(=O)/C(=C/c2ccc(C)o2)NC1=S	-32.8	·	–	·	·	·
COc1ccc(OC)c(/C=C/c2c3ccccc3cc[n+]2C)c1	·	–	·	·	–	·
Nc1ccc(N2CCOCC2)c2nonc12	-48.3	–	–	–	–	-59.8
O=C(c1ccccc1Cl)N(C(=O)c1ccccc1Cl)c1nccc(-c2cccs2)n1	-42	–	–	–	–	–
CCOc1ccccc1-c1c2cc(O)c(=O)cc-2oc2cc(O)c(O)cc12	-62	?	–	–	–	–
O=C(Nc1ccc2nc(-c3ccco3)c(-c3ccco3)nc2c1)NC1CC1	-37	4.5µM	–	–	–	?
Cc1cccc(C(=O)OCC(=O)NCc2cccs2)c1	–	–	–	–	–	–
Cc1ccc(S(=O)(=O)c2c(N)n(Cc3ccco3)c3nc4ccccc4nc23)cc1C	–	11µM	–	–	–	–
COc1ccc(OCC#CCNC(C)(C)C)cc1	–	–	–	–	–	–
CC(=O)c1ccc(NC(=O)CC2Nc3cccc4cccc(c34)NC2=O)cc1 (centres undefined)	-30.6	?	–	–	–	?
COC(=O)c1cccc(Cn2c(Cl)c(/C=N/NC(=O)c3ccco3)sc2=O)c1	·	40µM	–	–	–	–
CC1(C)OB(c2cnc(C#N)nc2)OC1(C)C	·	–	·	·	–	·
COC(=O)Cc1c(C)c2cc3c(c(C)c2oc1=O)OCN(CCc1ccccc1F)C3	·	?	·	·	–	–
COc1ccc(-c2nc3ccc(NC(C)=O)cc3c(=O)n2Cc2ccccc2)cc1COc1ccc(NC(C)=O)cc1	·	20µM	·	–	–	·
COc1ccc(OC)c(-c2c3cc(O)c(=O)cc-3oc3cc(O)c(O)cc23)c1	-53	–	–	–	–	-51
CC(C)(C)C(=O)NC(Nc1cccc2cccnc12)C(Cl)(Cl)Cl (centres undefined)	-66	–	–	–	–	?
CC[C@H](C)[C@H](NC(=O)[C@H](CCC(=O)O)NC(=O)CNC(=O)[C@@H](NC(=O)[C@H](CCC(=O)O)NC(=O)[C@H](CCC(=O)O)NC(=O)[C@H](CC(C)C)NC(=O)CNC(=O)[C@@H]1CCCN1C(=O)[C@H](CCC(=O)O)NC(=O)[C@@H](N)[C@@H](C)O)C(C)C)C(=O)N[C@@H](CCC(=O)O)C(=O)N[C@@H](CCC(N)=O)C(=O)N[C@@H](CCCCN)C(=O)N[C@@H](CCC(N)=O)C(=O)N[C@@H](CC(C)C)C(=O)N[C@@H](CCC(N)=O)C(=O)O	–	·	·	·	·	·
Cc1cc(=O)[nH]c(Nc2c(C)n(C)n(-c3ccccc3)c2=O)n1	–	–	–	–	–	–
CCOC(=O)N1CCN(C(=O)CN2C(=O)/C(=C\c3cccc(OC)c3)SC2=S)CC1	·	–	·	–	–	·
Nc1cc(=O)[nH]c(SCC(=O)NC2CCCc3ccccc32)n1 (centres undefined)	–	–	–	–	–	–
O=C(Cc1ccc2ccccc2c1)NO	·	–	·	·	–	·
CCOc1ccc(C(=O)/C=C/c2cn(CC(O)CN3CCc4ccccc43)c3ccccc23)cc1 (centres undefined)	·	–	·	·	–	–

Screens (PubChem BioAssay)
